Test in all cases: NCI-60 one-dose screen, 48 h (100 = growth as untreated, 0 = no growth, -100 = all killed)
The subject of one assay is NCI-H23 lung. As to conditions: 10 µM unless noted.
For the next assay, the system named is NCI-H226 lung. The note with it: 10 µM unless noted.
A further assay has as its system NCI-H322M lung. The note with it: 10 µM unless noted.
The subject of the next assay is HOP-62 NSCLC. The note with it: 10 µM unless noted.
Another assay concerns NCI-H460 lung. As to conditions: 10 µM unless noted.
The next assay relates to HOP-92 NSCLC. The note with it: 10 µM.
In the next assay the test system is NCI-H522 lung. As to conditions: 10 µM unless noted.
The test system of a further assay is A549/ATCC NSCLC. As to conditions: 10 µM unless noted.
The subject of a further assay is 786-0 renal. The note with it: 10 µM unless noted.
A further assay concerns COLO 205 colon. The note with it: 10 µM unless noted.
Another assay relates to DU-145 prostate. As to conditions: 10 µM unless noted.
The subject of another assay is K-562 leukemia. The note with it: 10 µM unless noted.
A further assay has as its system MALME-3M melanoma. The note with it: 10 µM unless noted.
A further assay has as its system MDA-MB-231 breast. The note with it: 10 µM unless noted.
For the next assay, the system named is SF-268 CNS. As to conditions: 10 µM unless noted.
The test system of the next assay is SF-295 CNS. The note with it: 10 µM unless noted.
For another assay, the system named is SF-539 CNS. The note with it: 10 µM unless noted.
The test system of a further assay is UACC-257 melanoma. As to conditions: 10 µM unless noted.

Each structure is given as a SMILES string. About 83,000 compounds went through this panel and 20% of them were active in at least one assay; those are over-represented in the sample as a whole.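 The test compound was applied at a single concentration to cells in 96-well plates for 48 hours, and percent growth was recorded.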 Values without a mark were called inactive. Calls of active or inactive are those of the source. How the source made its calls: active means growth percent below 10; inactive means the rest.

Regarding `C=C(C=O)[C@@H]1CC[C@]2(C)[C@H](CC=C3[C@H]4[C@@H](C)[C@H](C)CC[C@]4(C(=O)OC)CC[C@]32C)[C@@]1(C)CCC#N`, the growth was -6.81% (active) in the assay on NCI-H23 lung; -44.8% (active) in the assay on NCI-H226 lung; 32.9% in the assay on NCI-H322M lung; 20.7% with HOP-62 NSCLC; 1.89% (active) in the assay with NCI-H460 lung; -31.6% (active) in the assay on HOP-92 NSCLC. Further, the growth in the assay with NCI-H522 lung was -1.56% (active); in the assay on A549/ATCC NSCLC it was 80.6%; in the assay with 786-0 renal, 5.57% (active); with COLO 205 colon, 3.46% (active); in the assay on DU-145 prostate it was 16.7%; in the assay with K-562 leukemia, 8.57% (active). The growth is -63.6% (active) in the assay with MALME-3M melanoma; -21.9% (active) in the assay with MDA-MB-231 breast; 20% with SF-268 CNS; 7.53% (active) in the assay with SF-295 CNS; -61.4% (active) in the assay on SF-539 CNS; -20.3% (active) in the assay with UACC-257 melanoma.

For the compound `N#Cc1cnc2ccc(-c3cnc4[nH]ncc4c3)cc2c1N1CCc2cc(F)c(Cl)cc21`, the growth in the assay on NCI-H23 lung is 7.08% (active); in the assay with NCI-H226 lung it was -0.212% (active); with NCI-H322M lung, 15.3%; in the assay with HOP-62 NSCLC it was 3.97% (active); with NCI-H460 lung it was 3.18% (active); with HOP-92 NSCLC, -7.43% (active). Also, the growth in the assay on NCI-H522 lung is 1.37% (active); in the assay with A549/ATCC NSCLC it was 9.1% (active); in the assay with 786-0 renal, 11%; in the assay on COLO 205 colon, 12%; in the assay on DU-145 prostate, 7.85% (active); with K-562 leukemia, 16.6%. Moreover, the growth with MALME-3M melanoma was 0.688% (active); with MDA-MB-231 breast it was 10.9%; in the assay with SF-268 CNS, 8.85% (active); with SF-295 CNS, -18.8% (active); with SF-539 CNS, -27.1% (active); with UACC-257 melanoma it was 36%.

As for `ClC(Cl)c1nc(-c2ccco2)n2nc(-c3ccccc3)cc2n1`, the growth was 49.8% in the assay on NCI-H23 lung; 97.5% in the assay on NCI-H226 lung; -19.4% (active) with NCI-H322M lung; -1.03% (active) in the assay on HOP-62 NSCLC; -22.1% (active) in the assay with NCI-H460 lung; -9.05% (active) in the assay on HOP-92 NSCLC. Moreover, the growth with NCI-H522 lung is 91.3%; in the assay on A549/ATCC NSCLC, -2.21% (active); in the assay with 786-0 renal, 69.3%; in the assay with COLO 205 colon, -17% (active); with DU-145 prostate it was -24.8% (active); in the assay with K-562 leukemia, 50.6%. Moreover, the growth in the assay on MALME-3M melanoma was 107%; with MDA-MB-231 breast it was -11.1% (active); in the assay on SF-268 CNS, 24.3%; in the assay on SF-295 CNS it was -15.4% (active); with SF-539 CNS, -7.97% (active); with UACC-257 melanoma it was 54%.

As to `COc1c(N2CC3CCCNC3C2)c(F)cc2c(=O)c(C(=O)N/N=C/c3ccc(Br)cc3)cn(C3CC3)c12` (configuration not stated), the growth is 88.3% with NCI-H23 lung; 91.4% in the assay with NCI-H226 lung; 89% with NCI-H322M lung; 88.4% with HOP-62 NSCLC; 86% with NCI-H460 lung; 57.9% in the assay on HOP-92 NSCLC. For the same compound, the growth was 77.6% with NCI-H522 lung; 83.1% with A549/ATCC NSCLC; 85.3% in the assay with 786-0 renal; 100% in the assay on COLO 205 colon; 85.5% in the assay on DU-145 prostate; -18.5% (active) in the assay on K-562 leukemia. Moreover, the growth was 82.8% with MALME-3M melanoma; 56.1% in the assay on MDA-MB-231 breast; 82.4% in the assay on SF-268 CNS; 101% with SF-295 CNS; 72.7% in the assay on SF-539 CNS; 100% with UACC-257 melanoma.

Consider `NC(N)=Nc1ccc(Oc2cccc(NC(N)=Nc3ccc(Cl)c(C(F)(F)F)c3)c2)cn1`, for which the growth with NCI-H23 lung is 39.4%; with NCI-H226 lung it was 71.9%; in the assay with NCI-H322M lung, 37.9%; with HOP-62 NSCLC it was 52.1%; with NCI-H460 lung, 19.9%; in the assay with HOP-92 NSCLC, -1.32% (active). Also, the growth in the assay with NCI-H522 lung is 9.96% (active); with A549/ATCC NSCLC it was 42.6%; in the assay with 786-0 renal it was 70.3%; in the assay with COLO 205 colon it was 22.7%; in the assay with DU-145 prostate, 63.7%; with K-562 leukemia it was 19.7%. Moreover, the growth is 57.9% with MALME-3M melanoma; 43.8% in the assay on MDA-MB-231 breast; 19.6% in the assay with SF-268 CNS; 40.7% in the assay with SF-295 CNS; 36.6% in the assay on SF-539 CNS; 61.2% in the assay on UACC-257 melanoma.

Regarding `COc1ccc(NC(=O)CSc2nnc(-c3ccc4nc(-c5ccc(OC)c(OC)c5)[nH]c4c3)o2)cc1OC`, the growth is 80.6% in the assay with NCI-H23 lung; 93.1% in the assay with NCI-H226 lung; 89.4% with NCI-H322M lung; 98.8% with HOP-62 NSCLC; 102% with NCI-H460 lung; 85.6% in the assay on HOP-92 NSCLC. For the same compound, the growth in the assay with NCI-H522 lung was 95.1%; in the assay with A549/ATCC NSCLC, 101%; in the assay with 786-0 renal it was 105%; in the assay on COLO 205 colon, 113%; in the assay on DU-145 prostate, 91.3%; in the assay on K-562 leukemia, 108%. In addition, the growth in the assay with MALME-3M melanoma is 83.3%; with MDA-MB-231 breast, 93.5%; in the assay with SF-268 CNS, 93.3%; in the assay on SF-295 CNS, 107%; with SF-539 CNS it was 93.3%; in the assay on UACC-257 melanoma, 106%.

On to `Cc1ccc2c(c1)Oc1nc(N)c(C#N)c(N)c1C2Sc1ccc(F)cc1` (configuration not stated), for which the growth is -88.2% (active) in the assay with NCI-H23 lung; -50.6% (active) in the assay with NCI-H226 lung; -98.7% (active) in the assay with NCI-H322M lung; -86.3% (active) in the assay with HOP-62 NSCLC; -50.4% (active) in the assay with NCI-H460 lung; -93.6% (active) with HOP-92 NSCLC. Also, the growth is -58.1% (active) in the assay on NCI-H522 lung; -82.2% (active) in the assay on A549/ATCC NSCLC; -97.3% (active) with 786-0 renal; -49.7% (active) in the assay with COLO 205 colon; -98.9% (active) in the assay with DU-145 prostate; -13.6% (active) in the assay on K-562 leukemia. Besides, the growth with MALME-3M melanoma was -91.9% (active); in the assay with MDA-MB-231 breast it was -92.5% (active); in the assay with SF-268 CNS, -81.6% (active); in the assay on SF-295 CNS, -96.9% (active); with SF-539 CNS, -99% (active); with UACC-257 melanoma it was -94.4% (active).

As for `O=C(c1ccc(O)cc1)[C@@H]1CN[C@@]2(C(=O)Nc3ccccc32)[C@H]1c1ccc(F)cc1`, the growth is 94.5% with NCI-H23 lung; 96.2% in the assay with NCI-H226 lung; 99.7% in the assay on NCI-H322M lung; 99.5% with HOP-62 NSCLC; 111% with NCI-H460 lung; 101% in the assay with HOP-92 NSCLC. In addition, the growth was 96.6% in the assay with NCI-H522 lung; 108% with A549/ATCC NSCLC; 110% in the assay with 786-0 renal; 116% with COLO 205 colon; 111% in the assay on DU-145 prostate; 88% in the assay with K-562 leukemia. The growth was 98.5% with MALME-3M melanoma; 93.6% in the assay with MDA-MB-231 breast; 97.7% in the assay on SF-268 CNS; 101% in the assay with SF-295 CNS; 93.7% in the assay on SF-539 CNS; 114% in the assay with UACC-257 melanoma.

Regarding `O=C(NNc1nc2cc(F)ccc2n2c(CN3CC4CNCC4C3)ccc12)c1cnccn1` (configuration not stated), the growth in the assay with NCI-H23 lung was 35.4%; with NCI-H226 lung, 25%; with NCI-H322M lung it was 31.8%; in the assay with HOP-62 NSCLC it was 24.9%; in the assay with NCI-H460 lung, 4.93% (active); in the assay on HOP-92 NSCLC, 50.8%. Moreover, the growth is 16.9% in the assay on NCI-H522 lung; 21.5% in the assay on A549/ATCC NSCLC; 16.3% in the assay with 786-0 renal; 18.3% in the assay on COLO 205 colon; 27.5% in the assay with DU-145 prostate; 15.6% in the assay on K-562 leukemia. Further, the growth in the assay with MALME-3M melanoma was 18.9%; with MDA-MB-231 breast, 39.5%; in the assay with SF-268 CNS, 22.3%; with SF-295 CNS, 2.89% (active); in the assay on SF-539 CNS, 15.1%; with UACC-257 melanoma it was 13.7%.

The record behind these values is PubChem BioAssay (NCI).
